# Hsp90 Hop PPI: qHTS Assay for Disrupters of an Hsp90 Co-Chaperone Interaction | Hsp90 C-terminal peptide / TPR2A (Hop) interaction, human | AlphaScreen TPR2A-His6 binding biotin-Hsp90 C-terminal peptide | Potency, µM (doses to about 57 µM), inactives show top-dose activity change, negative = inhibition | 71,000 compounds, 0.44% hits; active means well fitted curve in either direction with a large enough effect; inconclusive means small, poorly fitted or top-dose-only effect, or another doubt; further: potency means the concentration at half of the fitted maximal effect; on the % scale 0 is the no-effect control and ±100 the full control effect
# Tau fil binding: qHTS Assay for Tau Filament Binding. recombinant tau filaments, thioflavin S fluorescence, 15 h; filaments grown with octadecylsulfate alongside compound. Potency, µM (series often up to 57.1 µM), without a hit: at the top dose activity change, negative = inhibition. 71,000 compounds, 2% hits. AID 596, 2007; active means well fitted curve in the direction sought with a large enough effect; inconclusive means small, poorly fitted or top-dose-only effect, or another doubt; inactive means no such curve, though single readings can be large; an effect the other way counts as inactive or inconclusive;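 further: potency means the concentration at half of the fitted maximal effect; on the % scale 0 is the no-effect control and ±100 the full control effect; actives lower thioflavin S fluorescence by blocking filaments or displacing dye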
#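 Recombinant tau protein (human, 1 uM final) plus 30 uM ODS in HEPES pH 7.4 with NaCl, DTT and thioflavine S. Compound present from the start; fluorescence at 510 nm after 15 h, 37 C.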
# ALOX15 inhib: qHTS Assay for Inhibitors of 15-hLO (15-human lipoxygenase) | Polyunsaturated fatty acid lipoxygenase ALOX15 (Homo sapiens), P16050 | purified 15hLO-1, xylenol orange hydroperoxide absorbance | Potency, µM (highest dose often 57.1 µM), inactives show at the top dose activity change, negative = inhibition, hits mostly inhibitors | 74,000 compounds, 1.4% hits; active means well fitted curve in the direction sought with a large enough effect; inconclusive means small, poorly fitted or top-dose-only effect, or another doubt; inactive means no such curve, though single readings can be large; an effect the other way counts as inactive or inconclusive; further: potency means the concentration at half of the fitted maximal effect; on the % scale 0 is the no-effect control and ±100 the full control effect; nearly all actives have a fitted effect of over 55% in size
# Target sequence (P16050 whole entry, looked up): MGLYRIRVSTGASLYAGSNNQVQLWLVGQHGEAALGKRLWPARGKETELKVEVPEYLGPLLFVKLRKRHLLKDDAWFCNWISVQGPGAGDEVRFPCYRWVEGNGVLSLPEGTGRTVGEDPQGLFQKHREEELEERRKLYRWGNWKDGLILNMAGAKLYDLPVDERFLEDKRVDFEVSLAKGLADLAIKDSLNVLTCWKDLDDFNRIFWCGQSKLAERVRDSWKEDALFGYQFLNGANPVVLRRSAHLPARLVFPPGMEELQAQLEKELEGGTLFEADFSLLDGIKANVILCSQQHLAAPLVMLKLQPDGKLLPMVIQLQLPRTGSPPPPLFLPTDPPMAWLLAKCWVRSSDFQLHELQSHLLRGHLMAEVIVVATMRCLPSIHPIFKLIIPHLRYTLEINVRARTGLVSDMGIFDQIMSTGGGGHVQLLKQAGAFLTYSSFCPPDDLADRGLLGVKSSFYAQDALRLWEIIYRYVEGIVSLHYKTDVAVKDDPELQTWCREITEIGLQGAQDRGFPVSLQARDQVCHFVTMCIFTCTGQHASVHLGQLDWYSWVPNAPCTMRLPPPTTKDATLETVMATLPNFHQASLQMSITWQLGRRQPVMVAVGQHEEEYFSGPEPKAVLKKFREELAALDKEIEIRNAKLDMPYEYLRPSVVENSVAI
#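 Purified human 15hLO-1 (40 nM final) in 25 mM Hepes pH 7.5, 0.01% Triton X-100 was preincubated with compound 15 min at room temperature, then reacted 6 min with 50 uM arachidonic acid; hydroperoxide detected by Fe-XO, 573/405 nm absorbance ratio.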
# USP2a inhib: qHTS Assay for Inhibitors of Ubiquitin-specific Protease USP2a. Ubiquitin carboxyl-terminal hydrolase 2 (Homo sapiens), O75604. USP2a enzymatic assay, qHTS inhibition. Potency, µM (highest dose often 38.3 µM), inactives show at the top dose activity change, negative = inhibition, hits mostly inhibitors. 60,000 compounds, 0.1% hits; active means well fitted curve in the direction sought with a large enough effect; inconclusive means small, poorly fitted or top-dose-only effect, or another doubt; inactive means no such curve, though single readings can be large; an effect the other way counts as inactive or inconclusive; further: potency means the concentration at half of the fitted maximal effect; nearly all actives have a fitted effect of over 60% in size
#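 20 nM USP2 core + cpd, 30 min RT; add 20 nM Ub-PLA2/20 uM NBD C6-HPC; read Ex460/Em535 at 0 h and 2.5 h. Normalized to NEM; qHTS curve fit/classification.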
# Hsp90-TPR2A inh: Confirmation Concentration-Response Assay and Counterscreen for Disrupters of an Hsp90 Co-Chaperone Interaction; activity, negative = inhibition, % at 40 µM or 46 µM, hits read low; 45 compounds, 100% hits; AlphaScreen TPR2A-His6 / biotin-Hsp90 peptide binding; shares compounds with Hsp90 Hop PPI; AID 632, 2007;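 active means compound lowering the Hsp90 and TPR2A binding signal, whether or not the linker counterscreen also flagged it as an artifact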
# Tau ThS bind: Tau ThS binding assay. recombinant tau filaments, Thioflavin S fluorescence displacement. shares compounds with Tau fil binding. Potency, µM. 60 compounds, 40% hits
# aSyn ThS bind: Alpha-synuclein ThS binding assay | shares compounds with Tau fil binding | Potency, µM | recombinant alpha-synuclein fibrils, ThS fluorescence displacement | 60 compounds, 40% hits
# Abeta ThS bind: Beta amyloid ThS binding assay; shares compounds with Tau fil binding; Abeta1-42 fibrillization, thioflavin S fluorescence, overnight 37 C; Potency, µM; 60 compounds, 50% hits
# The depositor's hits bear a star; i = inactive; ? = inconclusive; . = not tested or not shown; + = active, no number; [ ] = remark or other dose. Sampled rows, rich in hits. Any-hit rate of the full collection: about 3.2%. Unless noted, the call rests on the fitted dose curve.
SMILES,Hsp90 Hop PPI,Tau fil binding,ALOX15 inhib,USP2a inhib,others
CCOC(=O)OCC1OC(CCc2ccccc2)CCC1Oc1ccc(OC)cc1 (configuration not stated),.,.,-2%[11.4 µM],.,
C#C[C@@]1(O)CC[C@@H]2[C@@H]3CCC4=CC(=O)CC[C@@H]4[C@H]3CC[C@]21C,-1%[26 µM],3%[25.6 µM],0%[25.6 µM],1%[17.1 µM],
Cc1ccc(-c2n[nH]c(=O)c3ccccc23)cc1N,-4%,-3%,-2%,-5%,
c1ccc(-c2n[nH]c(-c3ccccn3)n2)nc1,0.2µM*,6%,59%,6%,Hsp90-TPR2A inh=-98*[alpha-screen platform artifact]
CCCn1c(-c2ccc(OC)cc2)nc2nc3ccccc3nc21,0%,-25%,1%,13%,
CS(=O)(=O)N1CCC2(CC1)CN(c1ncccn1)C2,-3%,0%,-7%,127%,
CCc1nc2scc(-c3ccccc3)c2c(=O)n1N,-2%,3%,20µM*,24%,
CC(C)Nc1nc(C#N)nc(NC(C)C)n1,?,13µM*,-5%,-1%,
Oc1c(CN2CCOCC2)cc(COCc2ccccc2)c2cccnc12,1.6µM*,-48%,23%,22%,Hsp90-TPR2A inh=-100*[alpha-screen platform artifact];Tau ThS bind=i;aSyn ThS bind=?;Abeta ThS bind=i
COC(=O)[C@@]1(Cc2ccccc2)[C@H]2c3cc(C(=O)N4CCCC4)n(Cc4cc(F)cc5c4OCOC5)c3C[C@H]2CN1C(=O)c1ccccc1,-4%,26%,.,.,
COc1ccc2c(c1)c1nnc(SCC(=O)N3C(C)CCCC3C)nc1n2C (configuration not stated),2%,13µM*,1%,.,
CS(=O)(=O)NCCC1=CCCCC1,-3%,-12%,20µM*,-10%,
CN1CCc2c(sc3c2C(=O)NC(c2ccccn2)N3)C1 (configuration not stated),16µM*,i,14%,17%,Hsp90-TPR2A inh=-81*[alpha-screen platform artifact]
Cc1ccccc1CS(=O)(=O)Cc1ccc(C(=O)NCc2ccccn2)o1,4µM*,11%,40%,23%,Hsp90-TPR2A inh=-91*[alpha-screen platform artifact]
CC(C)(C)/C(O)=C(/C#N)c1nc2ccccc2[nH]1,-1%,-5%,-17%,10%,
COc1ccc(OC)c(-n2cnnn2)c1,-7%,-12%,-5%,-4%,
N#CCCN1CCN(C(=S)c2ccc(-c3ccc(Cl)cc3)o2)CC1,?,25µM*,-21%,26%,
CC(C)(Oc1ccc(-c2cccc3ccccc23)cc1)C(=O)O,2%[11 µM],7%[11.4 µM],5%[11.4 µM],.,
CCOc1ccc(N2Cc3ccccc3C2)cc1,-16%,16µM*,-9%,.,
CC1=C(\C=C/C(C)=C/C=C\C(C)=C\C(=O)Nc2ccc(O)cc2)C(C)(C)CCC1,-19%,-28%,.,.,
N#CC(C(=O)NCCc1ccccc1)c1nc2ccccc2nc1N1CCCCC1 (configuration not stated),?,-5%,-8%,8%,Tau ThS bind=?;aSyn ThS bind=?;Abeta ThS bind=?
c1c[nH]c(CN2CCOCC2)n1,-6%[11 µM],0%[11.4 µM],9%[11.4 µM],.,
Nc1ccc(S(N)(=O)=O)cc1,3%,2%,1%,-8%,
O=S(=O)(NCCN1CCCC1)c1cccc2cccnc12,-5%,?,10µM*,.,
CN(C)CCCN1CCC2(CCC(C(C)(C)C)CC2)CC1,0%[11 µM],9%[11.4 µM],33%[11.4 µM],.,
SMILES,Hsp90 Hop PPI,Tau fil binding,ALOX15 inhib,USP2a inhib,others
O=C(Nc1ccc(N2CCCC2)c(Cl)c1)c1ccc(Br)o1,?,4µM*,-18%[11.4 µM],-6%[7.66 µM],
N#Cc1nc(Cc2cccc3ccccc23)oc1NCCN1CCCCC1,7.9µM*,26%,29%,19%,Hsp90-TPR2A inh=-23
CCCCNC(=O)C(c1ccc(OCC(=O)OC)c(C(=O)OC)c1)N(CCc1ccccn1)C(=O)CCCCCN1C(=O)NC(c2ccc(-c3ccccc3)cc2)C(C(=O)OCc2ccccc2)=C1C (configuration not stated),-8%,49%,-14%,.,
COC(=O)Cc1cc(=O)n(-c2nc3ccccc3[nH]2)[nH]1,7.9µM*,-11%,37%,19%,Hsp90-TPR2A inh=-100*[alpha-screen platform artifact]
CCc1ccc(NC(=O)c2cc(-c3ccco3)on2)cc1,-1%,16µM*,-11%,28%,
C=C1CC[C@H]2C(C)(C)[C@H](O)CC[C@]2(C)[C@@H]1COc1ccc2ccc(=O)oc2c1,-2%,?,.,.,
COc1cccc(Nc2nc(-c3sc(N)nc3C)cs2)c1,?,13µM*,-1%,41%,
COc1ccc(N/C(C)=C2/C(=O)C(=O)N(CCO)C2c2ccc(Br)cc2)cc1 (configuration not stated),-7%,16µM*,-6%,23%,
C=CCN1CCc2c(cc(O)c(O)c2Cl)[C@H](c2ccccc2)C1,?,-10%,?,18%,
NS(=O)(=O)c1nc(S(=O)(=O)O)c2[nH]cnc2n1,-3%[11 µM],-1%[11.4 µM],-12%[11.4 µM],.,
Cc1cccc(CN(C)CCc2ccccn2)c1,-5%[11 µM],24%[11.4 µM],-7%[11.4 µM],1%[7.66 µM],
Cc1nc(Nc2ccccc2)c2nc(-c3ccccc3)n(CCCN3CCCCC3C)c2n1 (configuration not stated),-4%,106%,0%,.,
Cc1ccc(C2C3CSCC=C3C(C#N)=C(N)C2(C#N)C#N)cc1 (configuration not stated),-8%,97%,25µM*,33%,
CC(=NC1CCCCC1)C1=C(O)c2ccccc2C1=O,-5%,16µM*,0%,6%,
CC(C)CC(/C(O)=C(\C#N)c1nc2ccccc2[nH]1)N1C(=O)c2ccccc2C1=O (configuration not stated),-15%,13µM*,-4%,38%,
c1ccc(-c2nnc3sc(-c4csc5c4CCCC5)nn23)cc1,-4%,217%,16µM*,9%,
NNC(=O)CCSc1ccccc1,-3%[11 µM],4%[11.4 µM],8%[11.4 µM],.,
COc1ccc2[nH]cc(CCNc3ncncc3-c3ccoc3)c2c1,-14%,-29%,2%,196%,
CCCc1nc2c(=O)n(C)c(=O)nc-2n(C)n1,.,.,.,.,Hsp90-TPR2A inh=+
CC(=O)C1=C(C)N=c2s/c(=C/c3ccc4c(c3)OCO4)c(=O)n2C1c1ccc(N(C)C)cc1 (configuration not stated),-26%,4µM*,-8%,19%,
